# Source: ChEMBL document CHEMBL3988442, “University of Dundee, Small-Polar-MMV Screening Library” (2021)
# For some of these results: Entries with a potency or affinity are not part of this list.
# Tests used:
# Design in all cases: scale not given: direction of the effect not stated beside the values
# [1] = molecular target: Protein translocase subunit SecA (Escherichia coli (strain K12)) (UniProt P10408); assay: Assay to Identify E. coli SecA ATPase Inhibitors; format: functional; conditions: 30 µM
# [2] = molecular target: T1, Ubiquitin-activating enzyme e1, putative (Leishmania donovani (strain BPK282A1)) (UniProt E9BSI1); assay: Leishmania donovani Ubiquitin Activating Enzyme (LdE1); format: functional; conditions: 30 µM
# T1 sequence (whole entry): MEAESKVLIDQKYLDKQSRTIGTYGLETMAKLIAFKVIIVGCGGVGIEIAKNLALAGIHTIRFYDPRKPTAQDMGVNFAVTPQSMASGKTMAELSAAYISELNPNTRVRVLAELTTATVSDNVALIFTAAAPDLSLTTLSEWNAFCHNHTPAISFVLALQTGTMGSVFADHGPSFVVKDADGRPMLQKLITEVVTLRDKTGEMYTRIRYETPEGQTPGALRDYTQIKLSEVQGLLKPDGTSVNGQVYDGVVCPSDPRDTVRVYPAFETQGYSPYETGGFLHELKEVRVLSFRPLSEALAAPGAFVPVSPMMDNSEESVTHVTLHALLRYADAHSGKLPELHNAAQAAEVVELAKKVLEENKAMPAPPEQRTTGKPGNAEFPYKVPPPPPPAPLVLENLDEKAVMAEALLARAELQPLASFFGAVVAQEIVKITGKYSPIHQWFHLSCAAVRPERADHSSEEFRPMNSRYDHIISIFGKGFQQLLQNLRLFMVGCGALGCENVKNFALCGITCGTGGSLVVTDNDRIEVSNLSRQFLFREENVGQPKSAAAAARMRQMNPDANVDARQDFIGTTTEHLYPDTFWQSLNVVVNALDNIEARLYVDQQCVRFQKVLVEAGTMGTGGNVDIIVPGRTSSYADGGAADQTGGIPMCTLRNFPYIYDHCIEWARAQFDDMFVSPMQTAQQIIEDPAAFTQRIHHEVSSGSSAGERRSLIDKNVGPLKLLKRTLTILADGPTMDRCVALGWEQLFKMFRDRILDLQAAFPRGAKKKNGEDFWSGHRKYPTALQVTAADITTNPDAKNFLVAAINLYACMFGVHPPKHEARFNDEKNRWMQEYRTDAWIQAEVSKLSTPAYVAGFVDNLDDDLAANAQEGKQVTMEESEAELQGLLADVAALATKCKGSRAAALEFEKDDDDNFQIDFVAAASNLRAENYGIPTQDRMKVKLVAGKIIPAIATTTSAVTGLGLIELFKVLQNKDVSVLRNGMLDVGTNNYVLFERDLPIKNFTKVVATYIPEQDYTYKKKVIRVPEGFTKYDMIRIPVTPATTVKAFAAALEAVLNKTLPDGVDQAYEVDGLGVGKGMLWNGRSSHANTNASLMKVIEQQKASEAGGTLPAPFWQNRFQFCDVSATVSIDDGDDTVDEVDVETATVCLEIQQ
# [3] = molecular target: AMP-activated protein kinase, AMPK (Homo sapiens) (UniProt P54646+O43741+P54619+Q9UGJ0+Q9Y478+Q13131+Q9UGI9); assay: AMP-dependent Kinase enzyme assay. An in vitro enzyme assay that detects ADP turnover that is directly proportional to AMPK activity. This uses naive AMPK that is activated during the assay with MK-8722; format: functional; conditions: 30 µM
# [4] = molecular target: Sialic acid-binding Ig-like lectin 9 (Homo sapiens) (UniProt Q9Y336); assay: Hs-Siglec9 ALPHAscreen SOP 20170721; conditions: 10 µM
# [5] = test system: Trypanosoma cruzi; assay: Trypanosoma cruzi phosphomannomutase and mannose-1-phosphate guanylyltransferase assay; format: functional; conditions: 10 µM
# [6] = molecular target: T2, Arginase-2, mitochondrial (Homo sapiens) (UniProt P78540); assay: in vitro enzyme assay to detect the production of urea directly proportional to the activity of Arginase II; format: functional; conditions: 33.3 µM; further: in the data most compounds retested in dose-response had high values
# T2 sequence (whole entry): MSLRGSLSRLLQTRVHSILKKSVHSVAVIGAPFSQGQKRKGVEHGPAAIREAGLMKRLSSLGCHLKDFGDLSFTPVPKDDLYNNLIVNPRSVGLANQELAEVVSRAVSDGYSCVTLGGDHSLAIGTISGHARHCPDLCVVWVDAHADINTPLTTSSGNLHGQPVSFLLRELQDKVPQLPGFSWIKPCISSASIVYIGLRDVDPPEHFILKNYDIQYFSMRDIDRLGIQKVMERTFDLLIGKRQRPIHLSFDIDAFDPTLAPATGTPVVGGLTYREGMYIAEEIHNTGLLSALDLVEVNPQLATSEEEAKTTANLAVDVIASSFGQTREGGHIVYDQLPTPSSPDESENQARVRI
# [7] = molecular target: T3, Proteasome subunit beta (Trypanosoma cruzi) (UniProt O96673); assay: Trypanosoma cruzi proteasome chymotrypsin-like activity (TcProtChymo) assay.; further: in the data most compounds retested in dose-response had high values; format: functional; conditions: 9.37 µM
# T3 sequence (whole entry): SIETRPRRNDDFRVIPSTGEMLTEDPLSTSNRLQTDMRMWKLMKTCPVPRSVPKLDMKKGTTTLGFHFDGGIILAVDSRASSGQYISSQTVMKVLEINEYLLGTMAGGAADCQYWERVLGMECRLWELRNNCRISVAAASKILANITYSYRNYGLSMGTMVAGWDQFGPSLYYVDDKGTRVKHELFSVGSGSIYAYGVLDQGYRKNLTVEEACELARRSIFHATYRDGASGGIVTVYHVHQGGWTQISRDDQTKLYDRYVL
# [8] = species: Homo sapiens; assay: To identify inhibition of the IFN signalling (Jak-Stat) pathway via expression of an eGFP reporter gene under the control of an IFN-stimulated response element (ISRE) containing MxA promoter.; format: functional; conditions: 30 µM
# [9] = molecular target: T4, Tyrosyl-tRNA synthetase, putative (Trypanosoma cruzi (strain CL Brener)) (UniProt Q4DSP6); assay: Trypanosoma cruzi tyrosyl tRNA synthetase (TcYRS) _High Tyrosine SOP; format: functional; conditions: 30 µM; further: in the data most compounds retested in dose-response had high values
# T4 sequence (whole entry): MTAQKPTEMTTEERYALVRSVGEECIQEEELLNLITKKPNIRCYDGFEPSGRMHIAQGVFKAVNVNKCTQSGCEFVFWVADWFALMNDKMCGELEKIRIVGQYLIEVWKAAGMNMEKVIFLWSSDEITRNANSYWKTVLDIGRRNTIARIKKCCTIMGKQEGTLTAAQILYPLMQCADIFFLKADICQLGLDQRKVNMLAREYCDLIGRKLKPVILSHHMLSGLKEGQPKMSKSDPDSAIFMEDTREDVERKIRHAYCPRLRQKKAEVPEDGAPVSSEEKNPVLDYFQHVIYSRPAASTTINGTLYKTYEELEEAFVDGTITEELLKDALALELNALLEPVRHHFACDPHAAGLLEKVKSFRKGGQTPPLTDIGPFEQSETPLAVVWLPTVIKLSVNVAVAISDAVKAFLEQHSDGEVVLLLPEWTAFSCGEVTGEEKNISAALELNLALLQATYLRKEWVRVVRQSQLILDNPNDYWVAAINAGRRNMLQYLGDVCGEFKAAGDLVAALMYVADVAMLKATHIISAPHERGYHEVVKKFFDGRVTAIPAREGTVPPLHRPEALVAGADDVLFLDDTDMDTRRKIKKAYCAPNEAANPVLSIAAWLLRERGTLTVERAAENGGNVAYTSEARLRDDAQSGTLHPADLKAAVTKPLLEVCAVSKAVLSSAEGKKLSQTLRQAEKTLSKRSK
# [10] = molecular target: T4, Tyrosyl-tRNA synthetase, putative (Trypanosoma cruzi (strain CL Brener)); assay: Trypanosoma cruzi tyrosyl tRNA synthetase (TcYRS) SOP; format: functional; conditions: 30 µM
# [11] = molecular target: Chromo domain-containing protein 1 (Saccharomyces cerevisiae (strain ATCC 204508 / S288c) (Baker's yeast)) (UniProt P32657); assay: ScCHD-1 Enzyme Inhibition Assay; format: functional; conditions: 30 µM; further: in the data most compounds retested in dose-response had high values
# Sequence of Chromo domain-containing protein 1 (Saccharomyces cerevisiae (strain ATCC 204508 / S288c) (Baker's yeast)) (P32657 whole entry, the tested form may be a part): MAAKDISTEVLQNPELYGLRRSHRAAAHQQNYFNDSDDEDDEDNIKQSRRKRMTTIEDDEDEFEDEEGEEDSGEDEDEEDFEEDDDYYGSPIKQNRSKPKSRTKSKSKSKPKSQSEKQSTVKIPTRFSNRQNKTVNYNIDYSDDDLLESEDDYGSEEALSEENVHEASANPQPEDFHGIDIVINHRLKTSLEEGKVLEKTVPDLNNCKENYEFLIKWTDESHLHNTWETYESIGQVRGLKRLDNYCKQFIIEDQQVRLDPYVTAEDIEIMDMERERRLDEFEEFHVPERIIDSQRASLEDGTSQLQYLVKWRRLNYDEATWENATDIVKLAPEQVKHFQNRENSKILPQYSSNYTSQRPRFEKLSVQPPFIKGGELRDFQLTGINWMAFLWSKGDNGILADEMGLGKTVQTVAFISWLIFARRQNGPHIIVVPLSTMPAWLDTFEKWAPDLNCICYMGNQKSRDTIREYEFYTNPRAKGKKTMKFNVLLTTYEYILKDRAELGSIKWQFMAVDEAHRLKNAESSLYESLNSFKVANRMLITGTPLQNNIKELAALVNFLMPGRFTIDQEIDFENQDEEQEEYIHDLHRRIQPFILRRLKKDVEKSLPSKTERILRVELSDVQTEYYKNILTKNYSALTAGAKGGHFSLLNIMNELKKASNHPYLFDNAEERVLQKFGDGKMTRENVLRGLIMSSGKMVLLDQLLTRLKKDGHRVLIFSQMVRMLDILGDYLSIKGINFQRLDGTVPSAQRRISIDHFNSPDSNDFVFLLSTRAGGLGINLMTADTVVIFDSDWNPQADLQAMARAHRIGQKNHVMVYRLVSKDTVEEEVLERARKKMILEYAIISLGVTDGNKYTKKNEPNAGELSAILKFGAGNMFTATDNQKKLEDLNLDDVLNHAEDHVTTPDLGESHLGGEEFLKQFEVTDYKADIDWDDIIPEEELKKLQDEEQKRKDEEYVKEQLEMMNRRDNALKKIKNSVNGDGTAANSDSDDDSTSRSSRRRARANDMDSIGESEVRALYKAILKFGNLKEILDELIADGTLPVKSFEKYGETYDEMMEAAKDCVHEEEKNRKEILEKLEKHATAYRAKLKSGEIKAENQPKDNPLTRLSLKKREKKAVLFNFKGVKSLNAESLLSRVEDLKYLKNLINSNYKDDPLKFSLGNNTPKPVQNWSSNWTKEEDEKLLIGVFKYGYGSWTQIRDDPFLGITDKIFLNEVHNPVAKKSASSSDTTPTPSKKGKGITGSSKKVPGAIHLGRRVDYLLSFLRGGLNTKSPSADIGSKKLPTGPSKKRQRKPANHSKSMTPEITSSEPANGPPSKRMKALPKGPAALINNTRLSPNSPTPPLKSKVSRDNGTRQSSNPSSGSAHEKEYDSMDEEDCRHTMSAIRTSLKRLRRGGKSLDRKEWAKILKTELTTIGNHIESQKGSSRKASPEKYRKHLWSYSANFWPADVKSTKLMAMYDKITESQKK
# Sequence of Sialic acid-binding Ig-like lectin 9 (Homo sapiens) (Q9Y336 whole entry): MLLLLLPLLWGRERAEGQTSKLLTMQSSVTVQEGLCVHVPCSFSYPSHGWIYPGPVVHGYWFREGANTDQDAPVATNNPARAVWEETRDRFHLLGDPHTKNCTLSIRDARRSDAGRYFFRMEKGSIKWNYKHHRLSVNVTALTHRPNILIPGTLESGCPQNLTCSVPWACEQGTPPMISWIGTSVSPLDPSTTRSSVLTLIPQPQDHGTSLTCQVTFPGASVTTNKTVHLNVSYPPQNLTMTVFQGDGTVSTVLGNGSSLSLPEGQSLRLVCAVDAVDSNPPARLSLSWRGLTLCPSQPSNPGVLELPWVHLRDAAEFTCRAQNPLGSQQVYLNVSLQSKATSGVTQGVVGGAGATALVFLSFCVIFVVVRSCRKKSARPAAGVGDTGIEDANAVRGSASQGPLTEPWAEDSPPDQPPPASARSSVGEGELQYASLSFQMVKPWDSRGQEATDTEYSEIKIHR
# Sequence of Protein translocase subunit SecA (Escherichia coli (strain K12)) (P10408 whole entry): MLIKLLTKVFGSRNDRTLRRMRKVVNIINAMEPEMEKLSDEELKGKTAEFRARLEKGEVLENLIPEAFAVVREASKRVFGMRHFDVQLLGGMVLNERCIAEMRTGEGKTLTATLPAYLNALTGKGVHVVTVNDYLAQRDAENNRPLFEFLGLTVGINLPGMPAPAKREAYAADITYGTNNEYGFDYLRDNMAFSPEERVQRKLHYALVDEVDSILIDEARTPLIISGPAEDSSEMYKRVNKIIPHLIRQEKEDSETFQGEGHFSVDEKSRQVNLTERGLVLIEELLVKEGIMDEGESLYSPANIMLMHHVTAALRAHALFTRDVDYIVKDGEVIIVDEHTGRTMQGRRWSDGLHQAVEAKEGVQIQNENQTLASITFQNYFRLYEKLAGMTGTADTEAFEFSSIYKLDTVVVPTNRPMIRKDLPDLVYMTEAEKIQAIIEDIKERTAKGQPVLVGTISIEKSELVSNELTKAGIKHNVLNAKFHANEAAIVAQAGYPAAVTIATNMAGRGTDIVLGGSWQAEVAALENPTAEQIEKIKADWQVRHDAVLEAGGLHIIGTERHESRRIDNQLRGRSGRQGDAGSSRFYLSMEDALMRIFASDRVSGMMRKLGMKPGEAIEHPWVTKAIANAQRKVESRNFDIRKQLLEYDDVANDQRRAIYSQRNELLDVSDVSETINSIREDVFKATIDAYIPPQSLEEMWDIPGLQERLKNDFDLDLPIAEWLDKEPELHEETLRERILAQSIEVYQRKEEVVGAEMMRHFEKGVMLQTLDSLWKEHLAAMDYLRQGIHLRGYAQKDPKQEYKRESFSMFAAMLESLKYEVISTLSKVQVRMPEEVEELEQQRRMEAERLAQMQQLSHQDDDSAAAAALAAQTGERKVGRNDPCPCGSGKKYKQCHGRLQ
Compound,Percent Effect [1],Percent Effect [2],Percent Effect [3],Percent Effect [4],Percent Effect [5],Percent Effect [6],Percent Effect [7],Percent Effect [8],Percent Effect [9],Percent Effect [10],Percent Effect [11]
CCc1noc(C(C)N2CCC(C(=O)Nc3cnn(CC)c3)CC2)n1 (stereo not given),-1.91%,1.27%,3.92%,-3.56%,1.54%,2.37%,7.72%,8.57%,-4.17%,-10.1%,-28.9%
CC(c1nc(C2CC2)no1)N1CCN(Cc2ccccc2F)CC1 (stereo not given),-2.5%,3.8%,3.7%,3.98%,-0.718%,2.8%,1.2%,-11.4%,2.08%,7.59%,-0.861%
CC1c2ncc(Cn3cncn3)n2CCN1C1CCOCC1 (stereo not given),-4.22%,-2.67%,-5.46%,-3.4%,-4.83%,-54.3%,9.91%,2.92%,2.08%,-12.5%,-5.31%
Cc1oncc1C(=O)N1CCC2(CC1)CC(c1ccccc1)C(=O)N2C (stereo not given),-3.51%,-16%,-4.85%,1.07%,3.28%,-47.1%,7.69%,-5.26%,-37.5%,-62.5%,-5.13%
CC(=O)Nc1cccc(OCCNC(=O)N(C)Cc2ccco2)c1,-4.59%,2.63%,7.27%,-2.99%,1.46%,-4.73%,6.62%,-1.59%,4.25%,0%,-3.97%
C[C@H]1C[C@@H]2CCN(C(=O)c3cccn3C)C[C@H]2O1,-0.284%,10.8%,2.27%,-5.58%,-8.89%,6.69%,17.5%,3.63%,-1.08%,5.13%,-0.358%
CC(C)S(=O)(=O)N1CCC(c2cc3n(n2)[C@@H](C(F)(F)F)C[C@@H](C)N3)C1 (stereo not given in full),-0.301%,5.33%,-46.3%,0.653%,4.13%,-1.63%,5.02%,9.18%,4.25%,6.41%,-0.108%
CC(=O)N1CCCC1c1nccnc1Nc1cccc(C)n1 (stereo not given),-1.59%,-5.33%,11.9%,5.31%,-1.57%,0.699%,1.15%,-9.62%,-1.06%,1.28%,4.34%
CC(C)C(C(=O)N1CCC(Nc2cccnn2)CC1)n1cncn1 (stereo not given),-0.999%,-2.7%,-4.26%,1.29%,-6.51%,1.2%,5.59%,9.97%,0.493%,-1.24%,-1.75%
CCc1nccn1C1CCCN(C(=O)c2cnc3ccccc3n2)C1 (stereo not given),-5.47%,2.63%,7.07%,1.65%,-1.07%,-2.37%,7.77%,24.6%,7.45%,10.4%,-2.28%
CC(C)(C)c1ncc(C(=O)NCCNC(=O)c2ccccc2)s1,-3.42%,21.1%,-4.68%,1.92%,-3.64%,0.36%,10.7%,12.2%,7.39%,18.5%,-4.66%
O=C(c1cc(Cl)c2c(c1)OCO2)N1CCN(c2ccccn2)CC1,-2.8%,5.48%,-6.15%,5.68%,1.37%,3.64%,16.1%,14.1%,7.53%,15%,-12.5%
c1cncc(COCc2nnc3n2CCN(Cc2ccsc2)C3)c1,-1.63%,13%,2.4%,6.44%,-2.26%,-23.4%,19.6%,25%,3.23%,8.64%,-2.81%
Cc1ncsc1CN1C[C@H](C(=O)N2CCCO2)[C@@H]2CCO[C@@H]2C1,-2.57%,-8.22%,-4.3%,10.2%,7.74%,-7.58%,16.5%,-2.42%,5.21%,3.7%,-1.86%
CN(C)CC(=O)N1CCOC2(CCCN(c3ncccc3F)C2)C1 (stereo not given),-5.7%,8.11%,1.61%,5.4%,0%,1.25%,4.48%,8.63%,7.92%,13.4%,-5.27%
O=c1oc(-c2cccs2)nn1CC(O)c1ccc(F)cc1 (stereo not given),-3.82%,0%,-2.3%,3.88%,3.41%,-1.04%,13.9%,18.7%,6.01%,18.5%,-5.35%
Cc1cccc(-c2noc(CN3CCC(N4CCNC4=O)CC3)n2)c1,-6.31%,13%,4.11%,4.47%,0.374%,-1.78%,-2.2%,21.5%,7.77%,12.2%,-3.52%
O=C(CC1CC1)NCc1cn2c(n1)CN(CC1CC1)CC2,-3.1%,13.3%,16.6%,-9.15%,-3.54%,1.63%,10.7%,3.1%,-3.19%,8.97%,-5.22%
Cc1cc(C)n(C2CN(CC(=O)NC3CCOCC3)C2)n1,-6.74%,6.33%,6.98%,1.96%,-1.33%,-1.94%,9.26%,10.4%,8.33%,15.2%,-15%
O=C(Cn1ccnc1)N1C[C@@H]2CC[C@H](Oc3ccccc3Cl)[C@@H]2C1,-7.33%,-4.05%,13.2%,1.9%,0.198%,-3.94%,-1.09%,31.6%,0%,-1.3%,1.94%
